# Test results taken from the supplement of paper PMC10849652.
# The full data set covers some 8,800 targets. This sample favours those with a hit. About 0.5% of all pairs of compound and target were hits.
# Compound: NCC(=O)Nc1ccc(-n2nc(C(F)(F)F)cc2-c2ccc3c(ccc4ccccc43)c2)cc1
# Assay: log2 fold change, soluble protein after heating vs DMSO (PISA); higher = thermal stabilisation; K562 lysate, 10 uM; active = over 0.2 and 3.5 SD of the protein, either way, in both replicates (recomputed)
# Outline: (§1)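 Soluble protein was defined as the supernatant remaining after 21,000xg for 90 min, following pooling of heated aliquots and adjustment to 0.5% NP-40 at 4°C. Before that, crude K562 extract at 1 mg/mL protein in PBS pH 7.4 with 1 mM MgCl2 was treated with 10 μM compound for 30 min and heated for 3 min across 48°C-58°C. Quantification used TMTpro 16plex LC-MS/MS with channel sums equalised, and values are log-two fold changes in thermal stability relative to solvent controls from duplicates.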
# Chain of UniProt O95429 (O95429 whole entry, looked up): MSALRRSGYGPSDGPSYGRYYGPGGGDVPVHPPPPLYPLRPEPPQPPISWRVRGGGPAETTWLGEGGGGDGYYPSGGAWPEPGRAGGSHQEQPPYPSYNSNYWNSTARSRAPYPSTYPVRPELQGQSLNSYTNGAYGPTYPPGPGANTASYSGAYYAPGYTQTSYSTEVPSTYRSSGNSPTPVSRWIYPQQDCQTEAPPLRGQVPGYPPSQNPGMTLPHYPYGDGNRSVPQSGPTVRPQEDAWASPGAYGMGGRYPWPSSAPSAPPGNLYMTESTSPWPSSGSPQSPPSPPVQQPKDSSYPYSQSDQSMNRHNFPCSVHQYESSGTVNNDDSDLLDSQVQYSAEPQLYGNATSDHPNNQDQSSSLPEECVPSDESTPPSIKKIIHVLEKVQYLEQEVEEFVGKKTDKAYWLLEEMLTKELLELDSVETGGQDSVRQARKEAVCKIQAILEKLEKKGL
# Chain of UniProt Q96B23 (Q96B23 whole entry, looked up): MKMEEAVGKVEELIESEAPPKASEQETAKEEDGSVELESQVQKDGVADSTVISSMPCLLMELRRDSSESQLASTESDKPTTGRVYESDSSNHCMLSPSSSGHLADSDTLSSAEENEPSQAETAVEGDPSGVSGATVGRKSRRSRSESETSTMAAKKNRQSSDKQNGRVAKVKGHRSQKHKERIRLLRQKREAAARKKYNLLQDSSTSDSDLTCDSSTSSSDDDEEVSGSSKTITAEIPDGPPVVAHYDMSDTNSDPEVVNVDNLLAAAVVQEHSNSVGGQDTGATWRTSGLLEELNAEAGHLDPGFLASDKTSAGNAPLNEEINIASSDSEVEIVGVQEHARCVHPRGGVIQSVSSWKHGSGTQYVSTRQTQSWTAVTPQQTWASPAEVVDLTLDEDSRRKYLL
# Chain of UniProt Q06187 (Q06187 whole entry, looked up): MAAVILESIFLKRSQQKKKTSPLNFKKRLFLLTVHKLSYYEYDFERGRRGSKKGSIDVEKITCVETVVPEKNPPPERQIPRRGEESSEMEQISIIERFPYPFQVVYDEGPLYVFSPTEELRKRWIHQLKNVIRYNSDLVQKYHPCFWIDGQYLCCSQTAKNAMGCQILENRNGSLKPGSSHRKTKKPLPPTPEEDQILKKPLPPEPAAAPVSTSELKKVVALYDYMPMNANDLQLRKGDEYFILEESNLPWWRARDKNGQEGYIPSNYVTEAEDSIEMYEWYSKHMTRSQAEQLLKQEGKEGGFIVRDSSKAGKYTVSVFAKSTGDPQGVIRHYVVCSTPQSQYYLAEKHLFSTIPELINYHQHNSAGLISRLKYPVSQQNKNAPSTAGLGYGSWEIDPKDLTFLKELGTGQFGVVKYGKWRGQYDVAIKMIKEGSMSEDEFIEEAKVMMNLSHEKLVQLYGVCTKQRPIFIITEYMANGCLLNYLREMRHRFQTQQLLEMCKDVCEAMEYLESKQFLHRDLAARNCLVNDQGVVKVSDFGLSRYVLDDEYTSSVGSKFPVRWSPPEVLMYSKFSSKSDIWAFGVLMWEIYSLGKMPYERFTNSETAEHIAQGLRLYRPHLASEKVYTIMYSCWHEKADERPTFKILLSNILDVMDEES
# Chain of UniProt P18859 (P18859 whole entry, looked up): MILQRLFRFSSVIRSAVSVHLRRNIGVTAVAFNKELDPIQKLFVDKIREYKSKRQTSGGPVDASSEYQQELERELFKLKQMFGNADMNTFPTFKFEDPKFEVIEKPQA
# Chain of UniProt P04632 (P04632 whole entry, looked up): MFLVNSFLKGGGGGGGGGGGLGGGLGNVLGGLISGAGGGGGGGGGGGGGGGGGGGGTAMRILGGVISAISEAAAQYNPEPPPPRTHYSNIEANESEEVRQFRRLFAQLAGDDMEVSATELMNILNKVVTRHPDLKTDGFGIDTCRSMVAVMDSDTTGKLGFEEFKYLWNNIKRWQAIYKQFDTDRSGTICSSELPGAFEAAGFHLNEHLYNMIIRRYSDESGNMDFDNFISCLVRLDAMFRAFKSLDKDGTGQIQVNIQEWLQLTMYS
# Chain of UniProt Q9H0Y0 (Q9H0Y0 whole entry, looked up): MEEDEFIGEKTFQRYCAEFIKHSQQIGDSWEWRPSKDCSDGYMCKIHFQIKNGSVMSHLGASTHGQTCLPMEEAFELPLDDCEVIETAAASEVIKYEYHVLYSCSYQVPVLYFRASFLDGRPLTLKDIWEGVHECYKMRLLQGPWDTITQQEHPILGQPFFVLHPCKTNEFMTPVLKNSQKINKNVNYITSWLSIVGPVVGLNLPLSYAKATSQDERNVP
# Chain of UniProt Q9NSG2 (Q9NSG2 whole entry, looked up): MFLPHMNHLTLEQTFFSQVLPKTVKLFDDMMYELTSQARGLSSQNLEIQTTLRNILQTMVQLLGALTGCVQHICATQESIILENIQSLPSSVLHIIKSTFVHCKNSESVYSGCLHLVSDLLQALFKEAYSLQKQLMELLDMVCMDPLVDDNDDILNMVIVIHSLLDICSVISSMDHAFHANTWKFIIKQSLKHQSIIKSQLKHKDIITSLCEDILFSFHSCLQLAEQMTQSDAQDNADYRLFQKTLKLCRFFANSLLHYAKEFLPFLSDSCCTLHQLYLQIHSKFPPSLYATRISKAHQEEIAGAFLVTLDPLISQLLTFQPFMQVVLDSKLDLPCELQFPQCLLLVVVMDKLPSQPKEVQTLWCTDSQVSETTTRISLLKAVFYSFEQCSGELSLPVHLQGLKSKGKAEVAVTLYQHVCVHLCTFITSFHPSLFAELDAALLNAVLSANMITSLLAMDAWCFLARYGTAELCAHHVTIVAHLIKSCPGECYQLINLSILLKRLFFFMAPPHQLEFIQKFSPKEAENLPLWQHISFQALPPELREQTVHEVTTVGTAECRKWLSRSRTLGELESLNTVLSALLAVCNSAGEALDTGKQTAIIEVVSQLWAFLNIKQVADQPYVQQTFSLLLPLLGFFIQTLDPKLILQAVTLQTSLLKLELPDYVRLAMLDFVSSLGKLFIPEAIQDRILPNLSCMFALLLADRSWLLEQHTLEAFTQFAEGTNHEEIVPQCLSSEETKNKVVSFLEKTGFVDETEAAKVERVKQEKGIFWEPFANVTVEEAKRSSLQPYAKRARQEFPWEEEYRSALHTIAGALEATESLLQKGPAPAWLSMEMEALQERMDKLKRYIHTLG
# Chain of UniProt Q9Y4P1 (Q9Y4P1 whole entry, looked up): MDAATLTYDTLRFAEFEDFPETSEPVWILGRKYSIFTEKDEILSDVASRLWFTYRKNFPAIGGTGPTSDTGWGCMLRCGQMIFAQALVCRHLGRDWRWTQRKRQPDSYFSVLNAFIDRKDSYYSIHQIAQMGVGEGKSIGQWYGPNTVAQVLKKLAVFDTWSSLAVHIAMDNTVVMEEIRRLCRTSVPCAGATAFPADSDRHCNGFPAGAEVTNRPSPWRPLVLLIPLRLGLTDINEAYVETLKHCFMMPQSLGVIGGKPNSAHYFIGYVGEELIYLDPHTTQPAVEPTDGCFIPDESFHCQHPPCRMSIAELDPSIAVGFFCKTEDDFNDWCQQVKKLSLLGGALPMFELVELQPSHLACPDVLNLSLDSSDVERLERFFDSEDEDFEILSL
# Chain of UniProt Q53HL2 (Q53HL2 whole entry, looked up): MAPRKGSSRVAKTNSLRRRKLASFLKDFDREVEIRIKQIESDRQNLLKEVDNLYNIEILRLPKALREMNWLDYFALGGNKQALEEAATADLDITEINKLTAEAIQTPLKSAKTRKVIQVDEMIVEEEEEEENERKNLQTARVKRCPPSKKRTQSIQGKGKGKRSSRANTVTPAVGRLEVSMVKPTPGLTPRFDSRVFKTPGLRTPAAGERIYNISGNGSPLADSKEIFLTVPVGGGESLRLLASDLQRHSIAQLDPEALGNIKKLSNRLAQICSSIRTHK
# Chain of UniProt Q9Y297 (Q9Y297 whole entry, looked up): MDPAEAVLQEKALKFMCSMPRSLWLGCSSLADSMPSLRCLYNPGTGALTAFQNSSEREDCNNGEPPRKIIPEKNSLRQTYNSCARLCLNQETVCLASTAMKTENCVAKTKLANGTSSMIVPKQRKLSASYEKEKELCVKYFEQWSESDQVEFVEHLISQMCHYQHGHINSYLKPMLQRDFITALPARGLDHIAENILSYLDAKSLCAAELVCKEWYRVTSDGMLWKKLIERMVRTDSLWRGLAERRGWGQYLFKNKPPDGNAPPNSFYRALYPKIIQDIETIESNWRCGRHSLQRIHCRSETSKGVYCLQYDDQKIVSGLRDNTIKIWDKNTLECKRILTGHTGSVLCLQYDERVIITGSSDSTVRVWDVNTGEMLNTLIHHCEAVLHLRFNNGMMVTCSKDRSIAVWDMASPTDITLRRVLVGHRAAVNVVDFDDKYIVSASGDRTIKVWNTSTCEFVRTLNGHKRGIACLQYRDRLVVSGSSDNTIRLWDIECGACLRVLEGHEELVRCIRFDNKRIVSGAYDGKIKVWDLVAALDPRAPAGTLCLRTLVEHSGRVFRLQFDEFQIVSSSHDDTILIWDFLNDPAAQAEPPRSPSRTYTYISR
# Chain of UniProt P30281 (P30281 whole entry, looked up): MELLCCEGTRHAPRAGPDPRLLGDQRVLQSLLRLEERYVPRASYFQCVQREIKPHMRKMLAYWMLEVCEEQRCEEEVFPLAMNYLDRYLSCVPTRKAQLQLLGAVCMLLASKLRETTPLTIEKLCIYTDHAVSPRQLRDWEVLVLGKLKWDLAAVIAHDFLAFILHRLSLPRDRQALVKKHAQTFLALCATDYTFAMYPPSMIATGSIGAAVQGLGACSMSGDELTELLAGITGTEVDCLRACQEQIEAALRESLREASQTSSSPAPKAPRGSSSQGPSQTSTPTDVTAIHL
# Chain of UniProt P13994 (P13994 whole entry, looked up): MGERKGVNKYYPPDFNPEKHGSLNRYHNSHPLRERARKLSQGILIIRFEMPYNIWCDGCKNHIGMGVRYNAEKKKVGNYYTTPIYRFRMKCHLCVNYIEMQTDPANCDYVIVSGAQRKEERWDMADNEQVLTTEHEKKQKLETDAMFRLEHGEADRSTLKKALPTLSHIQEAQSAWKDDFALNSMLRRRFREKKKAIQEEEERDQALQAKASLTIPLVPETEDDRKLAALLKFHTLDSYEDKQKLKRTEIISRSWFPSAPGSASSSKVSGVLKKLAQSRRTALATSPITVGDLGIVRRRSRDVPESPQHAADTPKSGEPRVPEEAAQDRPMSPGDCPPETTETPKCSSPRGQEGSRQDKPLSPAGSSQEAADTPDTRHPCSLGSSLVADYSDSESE
row,Target,log2 fold change
1,CAD (UniProt H7BZB3),0.113 (inactive)
2,CHCHD7 isoform 4 (UniProt Q9BUK0),-0.031 (inactive)
3,BTRC (UniProt Q9Y297),0.03 (inactive)
4,CDKL5 (UniProt O76039),0.037 (inactive)
5,BAG4 (UniProt O95429),-0.013 (inactive)
6,ATG10 (UniProt Q9H0Y0),-0.032 (inactive)
7,CAPNS1 (UniProt P04632),-0.08 (inactive)
8,ATG4B (UniProt Q9Y4P1),-0.009 (inactive)
9,ATP5PF isoform 2 (UniProt P18859),-0.002 (inactive)
10,"BRAF, A0A2R8Y8E0",0.017 (inactive)
11,CDK1 (UniProt P06493),0.029 (inactive)
12,CEP128 (UniProt Q6ZU80),0.017 (inactive)
13,BTK isoform 2 (UniProt Q06187),0.439 (active)
14,CENPV (UniProt Q7Z7K6),0.396 (inactive)
15,C18orf25 isoform 2 (UniProt Q96B23),-0.014 (inactive)
16,C1orf112 (UniProt Q9NSG2),-0.075 (inactive)
17,CDCA8 (UniProt Q53HL2),0.066 (inactive)

# Compound: O=C(CCCCCCC(=O)Nc1ccccc1)NO [vorinostat]
# Assay: as above
# Outline: as §1
row,Target,log2 fold change
1,CAD (UniProt H7BZB3),-0.54 (inactive)
2,BTRC (UniProt Q9Y297),-0.342 (active)
3,CDC25A (UniProt P30304),-1.01 (active)
4,BICRA (UniProt Q9NZM4),0.11 (inactive)
5,BAG4 (UniProt O95429),0.03 (inactive)
6,ATG10 (UniProt Q9H0Y0),-0.242 (active)
7,BNIP3 (UniProt Q12983),0.066 (inactive)
8,CCDC130 (UniProt P13994),-0.003 (inactive)
9,CEP57L1 (UniProt Q8IYX8),-0.23 (inactive)
10,CAPNS1 (UniProt P04632),0.07 (inactive)
11,ATG4B (UniProt Q9Y4P1),-0.274 (active)
12,C9orf72 (UniProt Q96LT7),0.919 (active)
13,ATP5PF isoform 2 (UniProt P18859),0.206 (inactive)
14,C8orf88 (UniProt P0DMB2),-0.455 (active)
15,BUD13 (UniProt Q9BRD0),0.136 (inactive)
16,B3GALT6 (UniProt Q96L58),0.218 (inactive)
17,CDK1 (UniProt P06493),-0.049 (inactive)
18,C15orf39 (UniProt Q6ZRI6),-0.513 (active)
19,CASP7 isoform 3 (UniProt P55210),-0.254 (inactive)
20,BTK isoform 2 (UniProt Q06187),-0.322 (active)
21,C18orf25 isoform 2 (UniProt Q96B23),-0.034 (inactive)
22,C1orf112 (UniProt Q9NSG2),-0.095 (inactive)
23,CCND3 (UniProt P30281),-0.051 (inactive)
24,CDCA8 (UniProt Q53HL2),0.13 (inactive)
25,C6orf120 (UniProt Q7Z4R8),0.273 (inactive)
26,CDK11A (UniProt Q9UQ88),-0.329 (inactive)
27,CEP295 isoform 3 (UniProt Q9C0D2),-0.004 (inactive)

# Compound: O=C(O)c1ccc2c(c1)nc(Nc1cccc(Cl)c1)c1ccncc12 [silmitasertib]
# Assay: as above
# Outline: as §1
row,Target,log2 fold change
1,CAD (UniProt H7BZB3),-0.006 (inactive)
2,BTRC (UniProt Q9Y297),0.035 (inactive)
3,CDC25A (UniProt P30304),0.084 (inactive)
4,BICRA (UniProt Q9NZM4),-0.203 (inactive)
5,BAG4 (UniProt O95429),-0.067 (inactive)
6,ATG10 (UniProt Q9H0Y0),0.049 (inactive)
7,BNIP3 (UniProt Q12983),-0.08 (inactive)
8,CCDC130 (UniProt P13994),0.173 (inactive)
9,CEP57L1 (UniProt Q8IYX8),0.133 (inactive)
10,CAPNS1 (UniProt P04632),-0.007 (inactive)
11,ATG4B (UniProt Q9Y4P1),0.043 (inactive)
12,C9orf72 (UniProt Q96LT7),-0.045 (inactive)
13,ATP5PF isoform 2 (UniProt P18859),-0.116 (inactive)
14,C8orf88 (UniProt P0DMB2),0.056 (inactive)
15,BUD13 (UniProt Q9BRD0),0.054 (inactive)
16,B3GALT6 (UniProt Q96L58),-0.029 (inactive)
17,C15orf39 (UniProt Q6ZRI6),0.008 (inactive)
18,CASP7 isoform 3 (UniProt P55210),0.113 (inactive)
19,BTK isoform 2 (UniProt Q06187),0.066 (inactive)
20,C18orf25 isoform 2 (UniProt Q96B23),-0.067 (inactive)
21,C1orf112 (UniProt Q9NSG2),-0.084 (inactive)
22,CCND3 (UniProt P30281),0.017 (inactive)
23,CDCA8 (UniProt Q53HL2),-0.093 (inactive)
24,C6orf120 (UniProt Q7Z4R8),-0.075 (inactive)
25,CDK11A (UniProt Q9UQ88),0.049 (inactive)
26,CEP295 isoform 3 (UniProt Q9C0D2),0.076 (inactive)
